Experimental data: article PMC5540273 (PLoS ONE, 2017)

Legend:
Conditions in all cases: concentration: 1 μM, replicates: in singlicate; n = 1
[1] = system: MAP3K3
[2] = system: MAP3K4
[3] = system: MAP4K2
[4] = system: MAP4K3
[5] = system: MAP4K4
[6] = system: MAP4K5
[7] = system: MAPKAPK2
[8] = system: MAPKAPK5
[9] = system: MARK1
[10] = system: MARK2
[11] = system: MARK3
[12] = system: MARK4
[13] = system: MAST1
[14] = system: T1, MEK1
T1 construct: gene MAP2K1

[15] = system: T2, MEK2
T2 construct: gene MAP2K2

[16] = system: T3, MEK3
T3 construct: gene MAP2K3

[17] = system: T4, MEK4
T4 construct: gene MAP2K4

[18] = system: T5, MEK5
T5 construct: gene MAP2K5

[19] = system: T6, MEK6
T6 construct: gene MAP2K6

[20] = system: MELK
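Also: KINOMEscan kinase panel screen.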

Row | Compound | %Inh [1] [%] | %Inh [2] [%] | %Inh [3] [%] | %Inh [4] [%] | %Inh [5] [%] | %Inh [6] [%] | %Inh [7] [%] | %Inh [8] [%] | %Inh [9] [%] | %Inh [10] [%] | %Inh [11] [%] | %Inh [12] [%] | %Inh [13] [%] | %Inh [14] [%] | %Inh [15] [%] | %Inh [16] [%] | %Inh [17] [%] | %Inh [18] [%] | %Inh [19] [%] | %Inh [20] [%]
1 | COC(=O)c1cccc(NC(=O)NCCNc2ccnc(Nc3ccc(F)cc3)n2)c1 [GSK1379883] | 0 | 0 | 0 | 0 | 0 | 0 | 24 | 0 | 0 | 0 | 0 | 2 | 0 | 1 | 0 | 0 | 13 | 9 | 0 | 17
2 | COc1ccc(-c2oc3ncnc(N)c3c2-c2ccc(OC)cc2)cc1 [SB-589132] | 0 | 0 | 0 | 0 | 0 | 0 | 19 | 0 | 0 | 0 | 2 | 0 | 53 | 0 | 0 | 0 | 0 | 88 | 0 | 8
3 | Nc1nc(-c2cccnc2)c(-c2ccnc3ccccc23)s1 [GW684083] | 0 | 0 | 0 | 0 | 16 | 0 | 14 | 0 | 0 | 0 | 0 | 0 | 22 | 0 | 0 | 0 | 1 | 70 | 0 | 6
4 | Clc1ccc(-c2cc(-c3c[nH]nc3-c3ccccn3)ccn2)cc1 [GW681251] | 0 | 19 | 0 | 0 | 63 | 18 | 13 | 0 | 0 | 0 | 0 | 0 | 0 | 39 | 0 | 0 | 2 | 0 | 0 | 40
5 | COc1ccc(NC(=O)c2ccc(-c3cc(-c4nnc(C)o4)ccc3C)cc2)cc1 [GW595885] | 0 | 20 | 0 | 0 | 4 | 0 | 25 | 0 | 0 | 0 | 0 | 0 | 5 | 0 | 0 | 0 | 9 | 0 | 0 | 0
6 | Nc1nc(-c2ccc3c(N)n[nH]c3c2)cc(N2CCC[C@@H](C(=O)Nc3ccccc3)C2)n1.O=C(O)C(F)(F)F.O=C(O)C(F)(F)F [GSK2288359] | 0 | 28 | 0 | 0 | 5 | 6 | 0 | 0 | 0 | 0 | 0 | 0 | 0 | 0 | 8 | 3 | 0 | 50 | 8 | 13
7 | CC(=O)Nc1n[nH]c2ncc(-c3ccccc3)cc12 [SB-548492] | 37 | 11 | 25 | 0 | 0 | 4 | 5 | 8 | 11 | 5 | 0 | 8 | 42 | 23 | 35 | 19 | 21 | 87 | 0 | 21
8 | Cl.c1ccc(Cn2ncc3cc(Nc4ncnc5ccccc45)ccc32)cc1 [GW273749] | 0 | 0 | 0 | 0 | 0 | 0 | 13 | 0 | 0 | 0 | 0 | 0 | 0 | 0 | 7 | 0 | 0 | 99.7 | 6 | 0
9 | COc1ccc(Nc2nccc(N3CCC(NC(=O)c4cccc(NC(C)=O)c4)C3)n2)cc1 (stereo not drawn) [GSK1379732] | 0 | 0 | 0 | 0 | 0 | 0 | 0 | 0 | 0 | 0 | 3 | 0 | 42 | 0 | 0 | 0 | 18 | 19 | 0 | 0
10 | Fc1ccc(Nc2nccc(-c3c(-c4ccc(Cl)cc4)nn4ncccc34)n2)cc1F [GW829058] | 40 | 17 | 34 | 0 | 1 | 6 | 3 | 0 | 16 | 15 | 34 | 25 | 26 | 29 | 42 | 27 | 30 | 14 | 13 | 0
11 | Fc1cccc(COc2ccc(Nc3ncnc4nn5ccccc5c34)cc2Cl)c1 [GW689066] | 0 | 0 | 0 | 0 | 0 | 0 | 4 | 0 | 0 | 0 | 0 | 0 | 23 | 0 | 0 | 0 | 8 | 45 | 0 | 5
12 | CS(=O)(=O)CCNCc1ccc(-c2ccc3ncnc(Nc4ccc(OCc5ccccc5)c(Cl)c4)c3c2)o1.Cl [GW574783] | 0 | 0 | 0 | 1 | 0 | 5 | 16 | 0 | 0 | 0 | 3 | 9 | 23 | 10 | 0 | 3 | 15 | 85 | 0 | 23
13 | Nc1n[nH]c2nnc(-c3ccccc3)cc12 [SB-517389] | 0 | 32 | 0 | 0 | 3 | 0 | 5 | 0 | 0 | 0 | 0 | 0 | 0 | 0 | 0 | 0 | 24 | 38 | 0 | 0
14 | CCC(CC)(CC)n1cnc2c(N)ncnc21 [SKF-97620] | 0 | 0 | 25 | 0 | 0 | 0 | 0 | 10 | 24 | 15 | 34 | 37 | 32 | 10 | 21 | 36 | 43 | 45 | 14 | 0
15 | O=c1cc(N2CCOCC2)nc2n(Cc3cccc(Cl)c3)ccn12 [GSK2296823] | 0 | 4 | 0 | 7 | 0 | 0 | 40 | 0 | 0 | 81 | 0 | 5 | 0 | 8 | 0 | 0 | 4 | 13 | 0 | 0
16 | FC(F)(F)c1ccc(-c2nn3ncccc3c2-c2ccnc(Nc3cccc(C(F)(F)F)c3)n2)cc1 [GW828205] | 21 | 8 | 0 | 0 | 4 | 0 | 0 | 0 | 3 | 0 | 13 | 0 | 12 | 4 | 28 | 0 | 0 | 4 | 0 | 0
17 | Cl.Fc1ccccc1COc1ccc(Nc2ncnc3ccc(-c4nnc(C(F)(F)F)o4)cc23)cc1Cl [GW424170] | 0 | 15 | 0 | 0 | 0 | 0 | 0 | 0 | 0 | 0 | 0 | 0 | 0 | 0 | 0 | 0 | 28 | 10 | 0 | 0
18 | Cl.O=S(=O)(c1cccc(F)c1)c1ccc(Nc2ncnc3cc(Br)sc23)cc1Cl [GSK306886] | 0 | 9 | 0 | 0 | 0 | 0 | 0 | 0 | 0 | 0 | 0 | 1 | 0 | 0 | 6 | 0 | 22 | 26 | 38 | 0
19 | Fc1ccc(-c2ncn(CCCNCc3ccccc3)c2-c2ccncc2)cc1 | 16 | 7 | 14 | 0 | 0 | 12 | 10 | 19 | 0 | 0 | 5 | 0 | 28 | 26 | 20 | 30 | 0 | 31 | 17 | 5
20 | Cl.c1ccc(Cn2ccc3cc(Nc4ncnc5ccccc45)ccc32)cc1 [GW275568] | 0 | 5 | 0 | 1 | 4 | 3 | 7 | 0 | 17 | 28 | 1 | 30 | 0 | 14 | 6 | 11 | 19 | 84 | 5 | 9
21 | CN1c2ccc(-c3ccc(C(=O)NCCO)cc3)cc2-c2[nH]ncc2S1(=O)=O | 40 | 0 | 26 | 11 | 27 | 25 | 0 | 0 | 38 | 24 | 0 | 35 | 0 | 0 | 27 | 25 | 0 | 68 | 1 | 32
